Laboratory results as given in PubChem BioAssay (NCI).
Several values for one entry are separate records, joined by “and”; a condition that tells them apart may be missing. Identical values can stand only once. The panel holds about 83,000 compounds, 20% with a hit somewhere; the sample as a whole holds those more often.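 Plates (96-well) were seeded with cells, treated with compound at one concentration, and incubated for 48 hours before percent growth was determined.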 Activity calls are given as the source filed them.

Test system: SNB-19 CNS
Assay: NCI-60 one-dose screen, 48 h (100 = growth as untreated, 0 = no growth, -100 = all killed)
Conditions: 0.25 µM
Method: Growth inhibition of the SNB-19 human tumor cell line is measured as a screen for anti-cancer activity. Cells are grown in 96 well plates and exposed to the test compound for 48 hours. Compounds are tested at a single concentration, which is 10^-5 M for most compounds. The reported endpoint is percent growth (GI% or GIPRCNT), where numbers from 0 - 100% represent growth inhibition, and numbers from -100% - 0 represent cell death. For example, a value of 40 represents 60% growth inhibition. A value of 0 means no net growth occurred over the course of the experiment. A value of -40 indicates 40% of cells at the beginning of the experiment died by the end of the experiment. A value of -100 means all cells are dead at the end of the experiment.
NCI-60 Human Tumor Cell Lines Screen was performed using the standard one-dose NCI protocol, which is described in more detail at https://dtp.cancer.gov/discovery_development/nci-60/default.htm.
Compounds with GIPRCNT values below 10 were considered active. Activity score was based on GIPRCNT using the following formula: […]
Score is 0 for GIPRCNT values of 100 or above, 50 for GIPRCNT values of 0, and 100 for GIPRCNT values of -100.

Row | SMILES | growth
1 | CCCCCCCCCCCCCCCc1ccc(Cl)c(O)c1Cl (tested in a mixture with another compound) | 10.8% (inactive)

Same assay, conditions: 10 µM

Row | SMILES | growth
2 | CCc1ccccc1-n1c(N)c(C#N)c(-c2ccc(OC)c(OC)c2)c(C#N)c1=O | 104% (inactive)
3 | CC#C[C@]1(O)CC[C@H]2[C@@H]3CCC4=CC(=O)CCC4=C3[C@@H](c3ccc4c(c3)OCO4)C[C@@]21C | 75.8% (inactive)
4 | COc1ccc(Cl)cc1C(=O)NCCc1ccc(S(=O)(=O)NC(=O)NC2CCCCC2)cc1 | 104% (inactive) and 97.9% (inactive)
5 | CCCCCCCCCCCCCCCc1ccc(Cl)c(O)c1Cl (tested in a mixture with another compound) | 111% (inactive)

Same assay, conditions: 10 µM unless noted

Row | SMILES | growth
6 | CN1C(=O)C(N=Nc2ccc([N+](=O)[O-])cc2)SC1=S (stereo not given) | 69.4% (inactive) and 81.4% (inactive)
7 | O=C=NC(c1ccccc1)(c1ccccc1)c1ccccc1 | 107% (inactive)
8 | C[N+](C)(C)CN1C(=O)c2ccccc2C1=O | 98.5% (inactive)
9 | N/C(=N\N=C\c1ccc2c(c1)OCO2)N/N=C\c1ccc2c(c1)OCO2 | 108% (inactive) and 92.1% (inactive)
10 | COc1cc(-c2nccc3cc4c(cc23)OCO4)cc(OC)c1OC | 38.3% (inactive) and 38.8% (inactive)
11 | COc1cc(C(=O)N/N=C/c2ccc(N(C)C)cc2)cc(OC)c1OC | 53.3% (inactive)
12 | O=C(Cc1cccc2ccccc12)N/N=C/c1ccc2c(c1)CCC2 | 92.1% (inactive)
13 | CCOc1ccc2cc(-c3nn(CC4CCNCC4)c4ncnc(N)c34)ccc2c1 | 102% (inactive) and 65.9% (inactive)
14 | OC(COc1cccc2ccccc12)CN1CCN(c2ccc(Cl)cc2)CC1 (stereo not given) | 87.6% (inactive) and 90.2% (inactive)
15 | Cn1c(=O)c2[nH]c(CCCCCCCCc3nc4ccccc4[nH]3)nc2n(C)c1=O | 66.9% (inactive) and 65.4% (inactive)
16 | CCCCCCCCCCCCCCCCOc1ccc(C)cc1 | 109% (inactive)
17 | Clc1ccc(SSc2ccc(Cl)cc2)cc1 | 93.7% (inactive) and 89.2% (inactive)
18 | O=[N+]([O-])c1ccccc1N(S(=O)(=O)c1ccccc1)S(=O)(=O)c1ccccc1 | 107% (inactive) and 98.6% (inactive)
19 | CCN(CC)C(=O)c1cccnc1 | 105% (inactive)
20 | C#CCN(C)Cc1ccccc1 | 102% (inactive)
21 | CC1=CCC2CC1C2(C)C (stereo not given) | 95.8% (inactive) and 101% (inactive)

Row | SMILES | growth
22 | CCN(CC)CCC(CNc1c2ccc([N+](=O)[O-])cc2nc2cc(OC)c(OC)cc12)c1ccccc1 (stereo not given) | -42.9% (active) and -93.8% (active)
23 | O=C1c2c(O)cc(O)cc2OC(c2ccc(O)c(O)c2)C1O (stereo not given) | 101% (inactive)
24 | CCN(CC)C(=S)SSC(=S)N(CC)CC | 85.4% (inactive) and 97% (inactive)
25 | Cc1ccc(-c2noc(CC(=O)c3ccc([N+](=O)[O-])cc3)n2)cc1 | 106% (inactive)
26 | CC(O)(CC(=O)CC(=O)c1ccccc1)c1ccccc1 (stereo not given) | 95.8% (inactive) and 99.9% (inactive)
27 | c1ccc2c(CC3=NCCN3)cccc2c1 | 107% (inactive) and 104% (inactive)
28 | CCN(CC)CCOc1ccc(/C=N/Nc2nc3c([nH]2)c(=O)n(C)c(=O)n3C)cc1 | 98.5% (inactive) and 102% (inactive)
29 | O=C(Nc1cccc(-n2ccc3c(NC(=O)c4ccccc4)nccc32)c1)c1ccc(Cl)c(C(F)(F)F)c1 | 13.8% (inactive) and 55.4% (inactive)
30 | O=C(O)CCCCc1ccc([N+](=O)[O-])cc1 | 101% (inactive) and 105% (inactive)
31 | O=C(/C=C\c1ccnc2ccccc12)c1ccc([N+](=O)[O-])cc1 | 90% (inactive) and 86.4% (inactive)
32 | Cc1cc(=O)[nH]c(O)c1C#N | 98.4% (inactive) and 94.7% (inactive)
33 | COc1cc2c(Nc3ccc(Cl)c(Cl)c3F)ncnc2cc1OCC1C[C@@H]2CN(C)C[C@@H]2C1 (stereo not given in full) | -93.5% (active) and 32.1% (inactive)
34 | Cc1c(Cl)cccc1NCN1C(=O)c2ccccc2C1=O | 110% (inactive)
35 | Nc1cc(-c2cccc(OC(F)(F)F)c2)nc2ccc(N3CCCC3)cc12 | 31% (inactive) and 30.5% (inactive) and 23% (inactive)
36 | O=C1OC(Oc2ccc(Br)cc2)(c2ccccc2)c2ccccc21 (stereo not given) | 88.8% (inactive) and 102% (inactive)
37 | CN1CCN(Cc2occc(=O)c2O)CCN(C)CCN(Cc2occc(=O)c2O)CC1 | 98% (inactive) and 87.6% (inactive)

Same assay, conditions: 100 µM

Row | SMILES | growth
38 | CCc1ccccc1-n1c(N)c(C#N)c(-c2ccc(OC)c(OC)c2)c(C#N)c1=O | 10.5% (inactive)
39 | CC#C[C@]1(O)CC[C@H]2[C@@H]3CCC4=CC(=O)CCC4=C3[C@@H](c3ccc4c(c3)OCO4)C[C@@]21C | 4.26% (active)
40 | COc1ccc(Cl)cc1C(=O)NCCc1ccc(S(=O)(=O)NC(=O)NC2CCCCC2)cc1 | 68.5% (inactive)
